Source: PubChem BioAssay (Broad Institute)
C diff growth – blocks growth of Clostridium difficile | Clostridium difficile clinical isolate growth, OD600, 24 h; active compounds read low | 86,000 compounds, 0.25% hits | growth activity, negative = inhibition, % at 16 µg/mL (by protocol) | AID 1259249;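 active = mean growth activity at or below -80% and every replicate also at or below -80%; inconclusive = mean at or below -80% but some replicate above -80%; inactive = mean growth activity above -80%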
T cruzi growth – inhibitors of T. cruzi proliferation | AID 624255 | T. cruzi beta-gal in NIH3T3, GalScreen luminescence, 90 h | inhibition, % at 8.34 µM | 77,000 compounds, 5.9% hits;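 active = mean inhibition above about 93%, with at least 55% of replicates each passing it, limit read from the data, passing the limit was not always enough; inconclusive = only one of those two conditions holds; inactive = neither condition holds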
Pf Dd2 inh – blocks growth of Plasmodium falciparum Dd2 parasites; P. falciparum Dd2 growth, SYBR Green, 72 h; active compounds read low; activity change, % at 10 µM; 94,000 compounds, 2.3% hits; AID 1159554; in the data active = activity change below about -80%; inconclusive = no clear call, values can overlap the other calls
Hits are given with their value; - = inactive; ? = inconclusive; . = not tested or not shown; ! = not active in a repeat. A selection: hits, their analogues and other compounds. The true share with any hit is near 6.7%.

SMILES	C diff growth	T cruzi growth	Pf Dd2 inh
COc1ccc(CN(C)C[C@@H]2OCCCC[C@@H](C)Oc3ccc(NS(=O)(=O)c4cn(C)cn4)cc3C(=O)N([C@H](C)CO)C[C@@H]2C)cc1	-	-	-
C[C@@H]1CCCCO[C@H](CN(C)C(=O)Nc2cccc3ccccc23)[C@@H](C)CN([C@@H](C)CO)C(=O)c2cc(N(C)C)ccc2O1	-	-	-83
C[C@@H]1CN([C@@H](C)CO)C(=O)c2cc(NS(=O)(=O)c3ccc(F)cc3)ccc2O[C@@H](C)CCCCO[C@@H]1CN(C)C(=O)Nc1ccc(C(F)(F)F)cc1	-	.	-87.5
C[C@@H]1CCCCO[C@@H](CN(C)C(=O)Nc2ccccc2)[C@H](C)CN([C@H](C)CO)C(=O)c2cc(NS(=O)(=O)c3ccc(Cl)cc3)ccc2O1	-	-	-
COc1ccc(CN(C)C[C@H]2OCCCC[C@H](C)Oc3ccc(NS(=O)(=O)c4ccc(Cl)cc4)cc3C(=O)N([C@H](C)CO)C[C@@H]2C)cc1	-	-	-
C[C@@H]1CN([C@H](C)CO)C(=O)c2cc(NC(=O)c3ccccc3)ccc2O[C@@H](C)CCCCO[C@@H]1CN(C)C(=O)Nc1cccc2ccccc12	-	-	-89
CO[C@@H]1CN(C)C(=O)c2cc(NC(=O)NC(C)C)ccc2OC[C@@H](C)N(Cc2ccc(-c3ccccn3)cc2)C[C@H]1C	.	-	-
CC(=O)N[C@@H]1CC[C@H](CCNC(=O)Nc2ccc(C(F)(F)F)cc2)O[C@H]1CO	-94	-	-
CCS(=O)(=O)N1CCCCN2[C@H](C1)[C@@H](c1ccc(-c3ccccc3)cc1)[C@@H]2CO	-	-	-
CO[C@H]1CN(C)C(=O)c2ccc(NC(=O)Nc3ccc(Cl)cc3)cc2OC[C@@H](C)N(C(=O)Nc2c(C)noc2C)C[C@@H]1C	.	-	-
C[C@H](CO)N1C[C@H](C)[C@H](CN(C)Cc2ccc(C(=O)Nc3ccccc3N)cc2)Oc2ccc(NS(=O)(=O)c3ccc(F)cc3)cc2CC1=O	-	-	-82
Cc1ccc(S(=O)(=O)N2CC[C@@H]3[C@H]2c2cc(-c4ccc(C#N)cc4)ccc2N[C@@H]3CO)cc1	-	-	-
COc1cccc(-c2ccc(C3[C@H]4CNC[C@@H]3N4C(=O)Nc3ccc(C(F)(F)F)cc3)cc2)c1 (stereo not given in full)	-94!	.	-
C[C@@H]1CCCCO[C@H](CN(C)C(=O)Nc2ccc(C(F)(F)F)cc2)[C@@H](C)CN([C@@H](C)CO)C(=O)c2cc(NC(=O)C3CCCCC3)ccc2O1	-	-	-85
CCC(=O)N1CC2(CN(C(=O)Cc3ccccc3)C2)c2c(n(C)c3cc(OC)ccc23)[C@@H]1CO	-	.	-
COc1ccc(C#Cc2ccc([C@H]3[C@H](CO)N4CCCCN(C(=O)Nc5cccc(F)c5)C[C@@H]34)cc2)cc1	-	-	-
C[C@@H]1CCCCO[C@H](CN(C)C(=O)Nc2ccc3c(c2)OCO3)[C@H](C)CN([C@@H](C)CO)C(=O)c2cc(NC(=O)Nc3ccc4c(c3)OCO4)ccc2O1	.	-	-
CC=Cc1ccc2n(c1=O)C[C@@H]1[C@@H](CO)[C@H](C(=O)N3CCc4ccccc4C3)[C@H]2N1CC (mixture of isomers)	-	-	.
N#C[C@H]1[C@@H](c2ccc(C#Cc3ccc(F)cc3)cc2)[C@H](CO)N1C(=O)Nc1ccc(F)cc1	-	-	-
CN1CCN(C(=O)c2cc3c(c(-c4cccc(-c5cccc(F)c5)c4)n2)[C@@H](CCO)N(S(=O)C(C)(C)C)C3)CC1 (stereo not given in full)	.	-	-
CCCC#Cc1ccc([C@@H]2[C@@H](CO)N3CCCCN(S(=O)(=O)CC)C[C@H]23)cc1	-	-	-
CS(=O)(=O)N1CCCCN2[C@@H](CO)[C@@H](c3ccc(-c4cccc(C#N)c4)cc3)[C@@H]2C1	-	-	-
C[C@H]1CCCCO[C@H](CN(C)C(=O)Nc2ccc(C(F)(F)F)cc2)[C@@H](C)CN([C@@H](C)CO)C(=O)c2cc(NC(=O)C3CCCCC3)ccc2O1	-	-	-84
CC(=O)N(C)C[C@@H]1Oc2cc(C#CC3CCCCC3)ccc2S(=O)(=O)N([C@@H](C)CO)C[C@H]1C	-	-	-
CO[C@@H](CN(C)S(=O)(=O)c1ccc(Cl)cc1)[C@H](C)CN(C(=O)Nc1ccccc1F)[C@H](C)CO	.	-	-
SMILES	C diff growth	T cruzi growth	Pf Dd2 inh
COCC#Cc1ccc2c(c1)O[C@@H](CN(C)CC1CC1)[C@@H](C)CN([C@H](C)CO)S2(=O)=O	-	.	-
C[C@@H]1CCCCO[C@H](CN(C)C(=O)Nc2ccc(C(F)(F)F)cc2)[C@@H](C)CN([C@@H](C)CO)C(=O)c2cc(NC(=O)c3ccncc3)ccc2O1	-	-	-
C[C@@H]1CN([C@@H](C)CO)C(=O)Cc2cc(NS(=O)(=O)c3ccc(Cl)cc3)ccc2O[C@@H]1CN(C)Cc1ccccc1	-	-	-
Cc1ccccc1-c1ccc(C2[C@H]3CNC[C@@H]2N3C(=O)Nc2ccc(Cl)cc2)cc1 (stereo not given in full)	-97!	.	-
CN(C)C(=O)c1ccc(-c2ccc([C@@H]3[C@@H](CO)N4C(=O)CN(C(=O)C5CC5)C[C@H]34)cc2)cc1	-	.	-
COc1ccc(NC(=O)N(C)C[C@H]2Oc3ccc(NS(=O)(=O)c4ccccc4)cc3CC(=O)N([C@H](C)CO)C[C@H]2C)cc1	-	-	-
C[C@@H]1CN([C@@H](C)CO)C(=O)c2cccc(NS(=O)(=O)c3ccccc3)c2O[C@@H]1CN(C)S(C)(=O)=O	-	-	-
NCC[C@@H]1CC[C@H](NC(=O)NC2CCCCC2)[C@H](CO)O1	-	.	-
CCC(=O)N(C)C[C@@H]1Oc2ncc(-c3ccccc3C)cc2C(=O)N([C@H](C)CO)C[C@H]1C	-	-	-
CC(C)NC(=O)N1[C@H](CO)[C@H](c2ccccc2)[C@@H]1CNCc1ccccc1	-	.	-
C[C@@H]1CN([C@@H](C)CO)C(=O)c2cc(C#C[C@@H](C)O)cnc2O[C@@H]1CN(C)CC1CCOCC1	-	.	-
CC(C)NC(=O)N1CCCCN2[C@H](CO)[C@H](c3ccc(C#CC4CC4)cc3)[C@@H]2C1	-	-	-
CO[C@@H]1CN(C)C(=O)c2cc(NC(=O)C3CCCCC3)ccc2OC[C@@H](C)N(Cc2nccs2)C[C@H]1C	-	-	-
C[C@@H]1CN([C@H](C)CO)C(=O)c2cc(NC(=O)C3CCCCC3)ccc2O[C@@H](C)CCCCO[C@@H]1CN(C)C(=O)Nc1cccc2ccccc12	-	-	-91
CC(=O)N[C@H]1CC[C@@H](CCNC(=O)Nc2ccc(C(F)(F)F)cc2)O[C@@H]1CO	-	-	-
